{
  "source": "PubChem BioAssay AID624297",
  "about": "(National Center for Advancing Translational Sciences (NCATS), 2012)",
  "note": "The whole screen tested about 340,000 compounds, of which about 6,200 (1.8%) were called active. Another 10% or so got no clear call; they are omitted. Shown is part of a subset that was picked to be rich in actives. Values without a mark were called inactive. Calls come from the whole dose curve; as a rule, active = well fitted activation curve with a large enough effect; inconclusive = small, poorly fitted or top-dose-only effect; inactive = no such curve, though single readings can be large or run the other way. Potency is the fitted concentration of half-maximal effect.",
  "data": [
    {"test": "A quantitative high throughput screen for small molecules that induce DNA re-replication in SW480 colon adenocarcinoma cells; note: nearly all actives have a fitted effect of over 55% in size; for re-replication activation: % of control where 0% means no effect.", "conditions": "Hoechst DNA content imaging, 48 h; series mostly up to 46.1 µM; re-replication activation: at the top concentration", "from_the_text": "H Molecular Libraries Probe Production Network [MLPCN] NIH Chemical Genomics Center [NCGC] MLPCN Grant: Fast Track K99 CA136555 Assay Provider: Melvin DePamphilis, NICHD, NIH Assay Overview Eukaryotic cells normally restrict genome duplication to once per cell division. When this process is aberrant, DNA re-replication occurs when cells reinitiate DNA replication before the first round of replication is complete. DNA re-replication induces the DNA damage response, arrests cell proliferation, and triggers apoptosis. The cell cycle components cyclin A, Cdt-1, Cdc6 and geminin are critical regulators of this process and their misregulation results in DNA re-replication in normal and cancer cells. To identify compounds that induce re-replication in normal cells, an image-based assay was used to measure DNA content of nuclei, as detected by the fluorescent DNA binding dye, Hoechst. Cell nuclei were imaged by a fluorescence scanning plate imager and compounds that induce DNA re-replication were identified by the increase of nuclei with elevated fluorescence intensity\nFor screening, 250 cells in 5 uL/well were dispensed into black clear 1536-well plates (Aurora) using a solenoid-based dispenser. Following transfer of 23 nL compound or DMSO vehicle by a pin tool, the plates were incubated 48 hr at 37 C and 5% CO2. After addition of 1 uL/well Hoescht stain, the plates were incubated 40 min at 37 C, 5% CO2 and total intensity of fluorescent objects (nuclei) were enumerated by an Acumen Explorer Ex3 (TTP LabTech) fluorescence scanning plate imager (405 nm excitation, 500-530 nm emission). Keywords: NIH Roadmap, MLPCN, MLI, MLSMR, qHTS, NCGC, DNA replication, cancer", "values": [
      {"smiles": "C[C@@H]1CN([C@@H](C)CO)C(=O)c2cccc(NS(=O)(=O)c3ccc(F)cc3)c2O[C@H]1CN(C)C(=O)NC1CCCCC1", "re-replication activation": "6.72%"},
      {"smiles": "COc1cc(OC)c2c(-c3cccc(-c4cccc(N)c4)c3)cc(=O)oc2c1", "Potency": "3.66 µM (active)"},
      {"smiles": "Oc1cccc(CCc2ccccn2)c1", "re-replication activation": "-2.7%"},
      {"smiles": "O=C(NCCCn1ccnc1)c1cc(-c2ccccc2)on1", "Potency": "7.31 µM (active)"},
      {"smiles": "CC(C)(O)c1ccccc1CC[C@H](SCC1(CC(=O)O)CC1)c1cccc(/C=C/c2ccc3ccc(Cl)cc3n2)c1", "re-replication activation": "2.31%"},
      {"smiles": "O=C(O)C(CCc1ccccn1)c1ccccc1", "note": "(configuration not stated)", "re-replication activation": "-10%"},
      {"smiles": "O=C(c1cc(=O)c2ccccc2o1)N1CCN(c2ccccc2)CC1", "re-replication activation": "-6.89%"},
      {"smiles": "O=C(O)C(c1cccs1)C1(O)CCCCC1", "note": "(configuration not stated)", "re-replication activation": "-4.11%"},
      {"smiles": "COc1ccccc1-c1sc2ccccc2c1C#CC1(O)CCCCC1", "re-replication activation": "4.55%"},
      {"smiles": "O=C1NC[C@@H](c2ccccc2)OC(=O)[C@H](Cc2ccc(F)cc2)CC/C=C/C[C@H]1CC(=O)N(CCO)Cc1ccccc1", "re-replication activation": "17.4%"},
      {"smiles": "COc1cccc(/C=N/Nc2ccc(S(=O)(=O)Nc3ccccc3C(=O)O)cc2[N+](=O)[O-])c1O", "re-replication activation": "-6.27%"},
      {"smiles": "O=C(c1cnccn1)N1CCN(S(=O)(=O)c2cccc(Cl)c2)CC1", "re-replication activation": "-0.271%"},
      {"smiles": "Cc1cc(C)nc(NC(=O)Nc2ccccc2C(F)(F)F)n1", "Potency": "16.4 µM (active)"},
      {"smiles": "Cc1nn(-c2ccc(F)cc2)c(Cl)c1/C=C(/CCC(=O)O)c1nc2ccccc2s1", "re-replication activation": "3.7%"},
      {"smiles": "CCC1([N+](=O)[O-])COC(c2ccc(C)cc2)OC1", "note": "(configuration not stated)", "re-replication activation": "16.5%"},
      {"smiles": "O=C(CCN1CCCCC1)N=Nc1c(O)[nH]c2ccccc12", "Potency": "18.4 µM (active)"},
      {"smiles": "CC(=O)Oc1ccc2c(c1)C(=O)c1ccccc1C2=O", "re-replication activation": "-16.9%"},
      {"smiles": "c1ccc(CNc2ncnc3[nH]ncc23)cc1", "re-replication activation": "4.58%"},
      {"smiles": "Cc1ccc(CCC(=O)Nc2ncc(Cc3cc(Cl)ccc3Cl)s2)o1", "Potency": "1.64 µM (active)"},
      {"smiles": "CC[C@]12c3[nH]c4cc(CCC(=O)N(C)C)ccc4c3CCN1C(=O)[C@@H](CC(=O)NCc1ccco1)C[C@@H]2C(=O)N1CCN(C(=O)c2ccco2)CC1", "re-replication activation": "-12.6%"},
      {"smiles": "CCOc1ccc(NC(=O)Nc2cc(C)ccc2OC)cc1", "re-replication activation": "1.93%"},
      {"smiles": "Cc1ccc(S(=O)(=O)Nc2nc(C)cc(N/N=C/c3ccc(O)cc3)n2)cc1", "re-replication activation": "-6.5%"},
      {"smiles": "COc1cccc(NC(=O)CN(C)CC(=O)c2c(N)n(Cc3ccccc3)c(=O)n(C)c2=O)c1", "re-replication activation": "-17.4%"},
      {"smiles": "CCOc1ccc2nc(Nc3nc4ccc(NC(C)=O)cc4s3)sc2c1", "Potency": "18.4 µM (active)"},
      {"smiles": "CC(OC(=O)c1cc2ccccc2[nH]1)C(=O)N(C)c1ccccc1", "note": "(configuration not stated)", "re-replication activation": "4.01%"},
      {"smiles": "COc1cc(Cl)c(C)cc1NC(=O)CSc1nnc(CN2CCCC2)o1", "re-replication activation": "0%"},
      {"smiles": "CCCn1c(=O)c(-c2ccccc2)c(O)c2ccccc21", "re-replication activation": "-4.27%"},
      {"smiles": "O=C(Nc1cccc(Cl)c1N1CCOCC1)c1ccc2c(c1)OCCO2", "Potency": "2.31 µM (active)"},
      {"smiles": "Oc1ccc(/C=N/NC2=NCCCCC2)c(O)c1", "re-replication activation": "-5.14%"},
      {"smiles": "CC1(C)C[C@H]2C3=CCC4[C@@]5(C)CC[C@H](O)[C@](C)(CO)C5CC[C@@]4(C)[C@]3(C)C[C@@H](O)[C@@]2(CO)[C@@H](O)[C@@H]1O", "note": "(some centres not stated)", "re-replication activation": "6.13%"},
      {"smiles": "CN(CCc1ccccc1)C(=O)c1cccc(NC(=O)Cc2ccc([N+](=O)[O-])cc2)c1", "re-replication activation": "-7.8%"},
      {"smiles": "COc1cc2c(cc1CNC[C@H]1O[C@@H](n3cnc(C(N)=O)n3)[C@H](O)[C@@H]1O)OCO2", "re-replication activation": "9.12%"},
      {"smiles": "CC(C)C(NC(=O)c1c(F)cccc1F)C(=O)NNC(=O)c1ccccc1", "note": "(configuration not stated)", "re-replication activation": "3.18%"},
      {"smiles": "Cc1ccc(NC(=O)NC2CCCCC2)cc1S(=O)(=O)N1CCOCC1", "re-replication activation": "-5.01%"},
      {"smiles": "COc1ccc(NS(=O)(=O)c2ccc(N3CCOCC3)c(NC(=O)/C=C/C(=O)O)c2)cc1", "re-replication activation": "1.18%"},
      {"smiles": "Cc1noc(C)c1NC(=O)Nc1ccc2c(c1)C(=O)N([C@H](C)CO)C[C@H](C)[C@@H](CN(C)C(=O)Nc1ccccc1)O2", "re-replication activation": "-0.626%"},
      {"smiles": "Cc1nc(N)nc(Cl)c1CCC1OCCO1", "re-replication activation": "-1.39%"},
      {"smiles": "CCC1([N+](=O)[O-])COC(c2ccc(C(C)C)cc2)OC1", "note": "(configuration not stated)", "Potency": "inactive"},
      {"smiles": "CCOC(=O)CCCCCC(=O)Nc1ccc2c(c1)CC(=O)N([C@@H](C)CO)C[C@H](C)[C@@H](CN(C)Cc1ccccc1)O2", "re-replication activation": "-13.1%"},
      {"smiles": "COc1ccc(S(=O)(=O)N2C[C@H]3CON(C)[C@H]3C[C@H]2c2cccc(Br)c2)cc1", "re-replication activation": "-5.21% [at 9.22 µM]"},
      {"smiles": "COC(=O)c1cc(C)sc1NC(=O)CC1Nc2ccccc2NC1=O", "note": "(configuration not stated)", "re-replication activation": "4.03%"},
      {"smiles": "COc1ccc(Nc2cc(C)nc(-n3nc(C)cc3C)n2)cc1", "Potency": "7.31 µM (active)"},
      {"smiles": "COc1ccccc1N1N=C(c2cccs2)CC1c1ccccc1", "note": "(configuration not stated)", "Potency": "2.59 µM (active)"},
      {"smiles": "CNc1nc(=O)n(C2CCCO2)cc1C", "note": "(configuration not stated)", "re-replication activation": "6.26%"},
      {"smiles": "Cc1ccc(C(=O)CSc2ccccc2C(=O)O)cc1", "re-replication activation": "1.14%"},
      {"smiles": "Cc1noc(C)c1NC(=O)Nc1cccc2c1O[C@H](CN(C)S(=O)(=O)c1c(C)noc1C)[C@@H](C)CN([C@H](C)CO)C2=O", "re-replication activation": "5.61%"},
      {"smiles": "CCOC(=O)c1c(S(=O)(=O)Nc2cccc(Cl)c2)c(C)n(C)c1C", "Potency": "8.2 µM (active)"}
    ]}
  ]
}
